Abeta yeast res: qHTS for compounds that reverse cellular toxicity of Amyloid beta (A-beta) peptide in yeast: Primary Screen; yeast expressing A-beta42, growth rescue, OD600, 48 h; response scale: 0% DMSO, 100% iron-clioquinol control; Potency, µM (titrated, usually from 46.1 µM), hits mostly activators; hit rate 0.063% among 410,000; also: nearly all actives have a fitted effect of over 55% in size
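Yeast A-beta toxicity model in growth medium with pinned compounds, 48 h at 30 C; growth read as absorbance at 600 nm. Normalized to FeCl3/clioquinol equimolar mix (positive) and DMSO (negative).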
uPA surface inh: qHTS for Inhibitors of Cell Surface uPA Generation; cell surface uPA generation assay, qHTS; Potency, µM (titrated, usually from 38.3 µM), actives largely listed as inhibitors; hit rate 0.31% among 330,000; active = well fitted inhibition curve with a large enough effect; inconclusive = small, poorly fitted or top-dose-only effect; inactive = no such curve, though single readings can be large or run the other way; tested in mouse RAW 264.7 cells; also: nearly all actives have a fitted effect of over 55% in size
Chronic BCR inh: qHTS Assay to Find Inhibitors of Chronic Active B-Cell Receptor Signaling; ABC-DLBCL IkBa-CBG/CBR reporter, luminescence ratio, 4 h; Potency, µM (doses to about 46.1 µM), usual class: inhibitors; hit rate 0.05% among 340,000; active = well fitted inhibition curve with a large enough effect in the signal ratio, with a control signal flat, not every such curve was filed as active; inconclusive = small, poorly fitted or top-dose-only effect, or effect the other way, or a change in a side signal; the % refers to the signal ratio
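Cell line TMD8 (human ABC DLBCL), stably expressing tet-inducible CBG68-IkBa fusion and CBR; IMDM/0.5% FBS; cpd up to 46 uM; dox induction, 4 h, 37C/5% CO2; dual luminescence; green/red ratio; MG132 control.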
aSyn yeast inh: qHTS of alpha-syn Inhibitors. Yeast expressing alpha-synuclein, growth rescue, BacTiter-Glo, 24 h. Potency, µM (series often up to 46.1 µM), actives largely listed as activators. hit rate 0.14% among 370,000; also: nearly all actives have a fitted effect of over 65% in size
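Readout is rescue of growth in alpha-synuclein-expressing yeast, so inhibitors of toxicity appear as activators. Growth after 24 hr at 30 deg C in galactose medium is quantified by luminescence.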
FUS yeast rescue: qHTS for Suppressors of FUS Proteinopathy: Primary screen using FUS-linked yeast assay. S. cerevisiae FUS-expressing, growth rescue, OD600, 24 h. Potency, µM (doses to about 76.6 µM), most hits filed as activators. hit rate 0.24% among 390,000; also: nearly all actives have a fitted effect of over 55% in size
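Toxicity suppression screen in FUS-yeast. Cells induced with 2% galactose, starting OD 0.005, treated 24hr at 30C with compounds at multiple final concentrations; growth by OD600.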
TDP-43 yeast inh: qHTS of TDP-43 Inhibitors. AID 652104, 2013. Potency, µM (highest dose often 46.1 µM), actives largely listed as activators. TDP-43 expressing yeast growth rescue, BacTiter-Glo, 24 h. hit rate 1.8% among 410,000; also: nearly all actives have a fitted effect of over 50% in size
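Yeast cells expressing TDP-43 under galactose induction are exposed to compounds for 24 hr at 30 deg C. BacTiter-Glo luminescence measures growth, so protective compounds score as activators.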
Each line names hits and unclear results; the compound was inactive in the other large screens; ! = a repeat was not active. Hits are enriched below; roughly 2.3% of the tested compounds scored in any of these assays. Unless noted, calls follow the shape of the dose curve; as a rule, active = well fitted curve in the direction sought with a large enough effect; inconclusive = small, poorly fitted or top-dose-only effect, or another doubt; inactive = no such curve, though single readings can be large; an effect the other way counts as inactive or inconclusive.

CC12CC3CC(C)(C1)CC(Nc1nc(N4CCOCC4)nc4ccccc14)(C3)C2	Chronic BCR inh inconclusive, TDP-43 yeast inh 20µM
COC(=O)[C@@]12CCCN1[C@H](c1ccc(-c3ccc(OC)cc3)cc1)[C@@H]1C(=O)N(C)C(=O)[C@@H]12	FUS yeast rescue inconclusive, TDP-43 yeast inh 22.4µM
COc1ccc(OC)c(-c2csc(NC(=O)Cc3ccccc3)n2)c1	Chronic BCR inh inconclusive, TDP-43 yeast inh inconclusive
COc1cccc(CNC(=O)c2ccccc2NC(=O)C2=C(C)OCCS2)c1	none
O=C(Cn1cc(S(=O)(=O)N2CCCC2)c(S(=O)(=O)N2CCCC2)c1)Nc1cccc(F)c1	none (no result: uPA surface inh, Chronic BCR inh, aSyn yeast inh)
Cn1c(=O)c2c(ncn2CC(=O)OCC(=O)Nc2cc(Cl)ccc2Cl)n(C)c1=O	none (no result: FUS yeast rescue)
O=C1C2C3C=CC(C3=C(c3ccccc3)c3ccccc3)C2C(=O)N1CCO (stereo unspecified)	Chronic BCR inh inconclusive, TDP-43 yeast inh 20µM
O=S(=O)(NCCc1csc(-c2ccccc2)n1)c1ccc2c(c1)OCCO2	Chronic BCR inh inconclusive, TDP-43 yeast inh 20µM
O=C(Nc1cccc(C(F)(F)F)c1)C1Cc2c(-c3ccco3)ccnc2O1 (stereo unspecified)	none (no result: uPA surface inh, Chronic BCR inh)
COCc1ccc(C(=O)N2CCCC(C(=O)c3cc(F)ccc3F)C2)s1 (stereo unspecified)	Chronic BCR inh inconclusive, TDP-43 yeast inh 11µM
O=C(CSc1nccc(-c2cccs2)n1)Nc1cccc(Cl)c1	TDP-43 yeast inh 14µM
CCOCCCNC(=O)CCc1ccc(S(=O)(=O)Nc2ccc(C)cc2)cc1	none
CCOC(=O)N1CCC(NCCNC(=O)c2cccc(F)c2)CC1	none
Cc1ccc(S(=O)(=O)N(C(=O)c2ccncc2)c2ccc(OC(=O)c3ccncc3)cc2)c(C)c1	aSyn yeast inh inconclusive, TDP-43 yeast inh 7.08µM (no result: FUS yeast rescue)
Clc1cccc(OCCCn2ccnc2)c1	none
c1ccc(C2=Nn3c(nnc3-c3cc(-c4ccccc4)n[nH]3)SC2)cc1	Chronic BCR inh 11.6µM
O=S(=O)(Cc1cc(Cl)nc(-c2ccccc2)n1)c1ccccc1	none
COCCN1C(=O)C(=O)/C(=C(/O)c2ccc(S(=O)(=O)N3CCOCC3)cc2)C1c1cccc(OC)c1 (stereo unspecified)	FUS yeast rescue 5µM
CCOC(=O)NC(=O)CSc1nc(-c2ccc(C)c(C)c2)cn1-c1ccccc1	TDP-43 yeast inh 35.5µM
CCCOc1ccc(-c2csc3ncn(Cc4ccc(C(=O)O)cc4)c(=O)c23)cc1	TDP-43 yeast inh 25µM
O=C(/C=C/c1ccccc1)N1CCC(c2ccccc2)C1 (stereo unspecified)	Chronic BCR inh inconclusive, TDP-43 yeast inh 11.2µM (no result: FUS yeast rescue)
CCOc1ccc(C(=O)Nc2cc(-c3nc4ccccc4[nH]3)ccc2Cl)cc1[N+](=O)[O-]	Chronic BCR inh inconclusive, TDP-43 yeast inh 3.98µM (no result: FUS yeast rescue)
COc1cccc([C@@H]2Nc3ccc(C(=O)O)cc3[C@@H]3C=CC[C@@H]32)c1OC	FUS yeast rescue inconclusive, TDP-43 yeast inh 18µM (no result: uPA surface inh, aSyn yeast inh)
Cc1cccc(Nc2nc(-c3ccc(F)c(C)c3)cs2)n1	Abeta yeast res inconclusive, Chronic BCR inh inconclusive, TDP-43 yeast inh 14.1µM
CC(C)OC(=O)CSc1nnc(CNc2ccc(Cl)cc2)n1Cc1ccccc1	Chronic BCR inh inconclusive, TDP-43 yeast inh inconclusive
C=CCNC(=S)N1CCN(c2ccccc2Cl)CC1	Abeta yeast res inconclusive, uPA surface inh inconclusive, Chronic BCR inh inconclusive
Cc1ccc(NC(=O)CN2C(=O)NC(Cc3ccccc3)C2=O)cc1 (stereo unspecified)	none
COC(=O)Cc1c(C)c2ccc(OCC(C)=O)c(C)c2oc1=O	Chronic BCR inh inconclusive
C=CCN=c1scc(-c2ccc(F)cc2)n1/N=C/c1ccccn1	Abeta yeast res inconclusive, TDP-43 yeast inh inconclusive
COc1ccc(CCn2c(=N)c(S(=O)(=O)c3ccccc3)cc3c(=O)n4ccccc4nc32)cc1	none (no result: Abeta yeast res)
CCOC(=O)c1sc2ncnc(NCc3ccco3)c2c1C	Abeta yeast res inconclusive, TDP-43 yeast inh 20µM
C(=N\Nc1nncc2ccccc12)/c1ccccc1	Chronic BCR inh inconclusive, TDP-43 yeast inh 22µM
O=C(COc1ccccc1Cl)Nc1ccc(N2CCCC2)cc1	Chronic BCR inh inconclusive
CS(=O)(=O)c1ccccc1COC(=O)Nc1ccc(Cl)cc1	Chronic BCR inh inconclusive, TDP-43 yeast inh 13µM

Source: PubChem (National Center for Advancing Translational Sciences (NCATS))
